# Compounds with a hit are over-represented: about 12% of the library has one in this group of screens.
# WT yeast gro inh – growth inhibition of WT yeast, mitochondrial fusion screen. mitochondrial fusion phenotypic screen, WT strain. inhibition, % at 10 µM. hit rate 2.1% among 190,000. AID 1362; in the data active = inhibition above about 58%; tested in S. cerevisiae
# KCC2 mod – modulators of human KCC2 chloride dependent transport; Q9H2X9; KCC2 cells, thallium flux FluoZin-2 fluorescence; B-score of Tl+ flux slope (higher = more flux/activation; lower = inhibition) at 10 µM; hit rate 2.2% among 190,000; AID 1456;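 active = thallium flux slope and its plate-corrected score both differing from the plate sample mean at a set confidence after two filtering rounds, in either direction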;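 also: slope of fluorescence scaled to starting intensity during 10 to 20 s after thallium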
# ROMK primary – modulates human ROMK potassium channel activity; B-score at 10 µM; hit rate 2% among 130,000; Tet-inducible ROMK, thallium flux fluorescence; actives lie on both sides; AID 1918; P48048;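 active = signal ratio slope over the read window, or its plate-corrected B-score, at least 3 SD from the plate mean, either direction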;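 also: B-score of the F/F0 ratio slope over 7 to 12 s after thallium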
# INS promoter inh – TRM-6 insulin promoter activity inhibition | TRM-6 cells (human fetal islet line), insulin promoter-eGFP reporter, imaging; reporter expression induced with tamoxifen | hit rate 0.9% among 130,000 | AID 1273 | inhibition, % at 2 µM;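 active = inhibition above the mean plus 3 SD, with well images judged a real hit on visual review, cut at about 60% in these data, passing the limit was not always enough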
# Lmaj promast – Leishmania major promastigote growth inhibition; Leishmania major promastigotes, resazurin fluorescence viability; inhibition, % at 10 µM; hit rate 9% among 200,000; in the data active = inhibition above about 50%;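 also: promastigotes grown with compound for 44 hours at 28 °C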
# Ins promoter up – MIN6 insulin promoter up-regulation; MIN6 insulin promoter-GFP reporter, high-content imaging; active compounds read high; z-score at 5 µM; hit rate 0.3% among 190,000; AID 1625;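 active = z-score above 3 at 5 µM with at least 500 cells counted in the well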
# A number is an active result; n = inactive; u = inconclusive; x = no result given.
SMILES,WT yeast gro inh,KCC2 mod,ROMK primary,INS promoter inh,Lmaj promast,Ins promoter up
COCCCn1c(C)csc1=Nc1cccnc1,n,n,n,x,n,n
COc1ccccc1NS(=O)(=O)c1ccc(N/N=C/c2ccccc2OCC(=O)O)c([N+](=O)[O-])c1,n,n,n,n,n,n
CCOc1ccc(NC(=S)NCCCn2ccnc2)cc1,n,n,x,n,83,n
O=C(NCc1cccnc1)C(=O)NCC(c1ccco1)N1CCN(c2ccccc2F)CC1 (stereo not drawn),n,n,n,n,56,n
CC(=O)[C@H]1[C@H](C#N)C[C@H]2[C@@H]3CC=C4C[C@@H](O)CC[C@]4(C)[C@H]3CC[C@@]21C,n,n,n,n,n,x
COc1cccc(CNC(=O)c2cccc(Br)c2)c1,n,n,n,n,54,n
Cc1ccc(C(C(=O)NC(C)(C)C)N(Cc2ccccc2)C(=O)c2snc(C(N)=O)c2N)o1 (stereo not drawn),n,n,n,n,54.5,n
COc1ccccc1N1CCN(C(=O)CSc2nnc3n2C(C)(C)Cc2ccccc2-3)CC1,n,n,n,x,n,u
CCOc1nc(NC(=O)NS(=O)(=O)c2ccccc2F)nc(-c2ccccc2)n1,n,n,n,90.9,n,n
Nc1cnn(Cc2ccc(F)cc2)c1,n,n,n,x,n,n
COc1ccc(CN2CCSCC2)cc1O,n,n,n,n,n,n
CCOc1ccc(C(O)C(CN2CCOCC2)c2ccccc2)cc1 (stereo not drawn),n,n,x,n,84,n
CN(C)NC(=O)c1cccc(Cl)c1,x,n,x,x,x,n
CN1CCN(c2nc(-c3ccccc3)nc(-c3ccccc3)c2C#N)CC1,73,n,n,x,n,n
C=C(C)CN(CC)c1nc(N)c2c(N)nc3c(c2c1C#N)CC(=O)N3C12CC3CC(CC(C3)C1)C2,n,n,n,n,90,n
O=c1c2ccccc2[nH]c(=S)n1CCCN1CCOCC1,n,n,n,x,n,n
O=C(O)c1cccnc1SCC(=O)N1CCCc2ccccc21,x,n,n,x,x,n
COc1ccc(S(=O)(=O)N2CCCCCC2)cc1C(=O)OCC(=O)NCC(C)C,n,n,n,n,n,n
Cc1cc2nc(-c3ccc(SCc4ccccn4)nc3)[nH]c2cc1C,n,n,n,n,64,n
Cc1ccnc(SCc2cc(=O)c(OC(=O)c3ccc(S(=O)(=O)N(C)C)cc3)co2)n1,n,n,x,n,n,n
COCc1cc(CN2CCN(C)CC2)c(O)c2ncccc12,n,n,n,n,100,n
CCOc1ccc(Oc2cc(NC(=O)c3ccco3)cc([N+](=O)[O-])c2)cc1,n,n,x,x,n,u
COc1ccc(N2CCN(C(=O)CCCN3C(=O)c4cccc5cccc(c45)C3=O)CC2)cc1,x,n,x,n,98,x
COc1ccc(C(=O)C[n+]2cccc(C)c2)cc1,n,n,n,n,n,n
CC(C)CN(CC(C)C)c1nnc(NC(=O)Cn2c(=O)oc3ccccc32)s1,n,n,x,x,n,n
SMILES,WT yeast gro inh,KCC2 mod,ROMK primary,INS promoter inh,Lmaj promast,Ins promoter up
c1ccc(Cn2nnnc2C(c2ccncc2)N2CCOCC2)cc1 (stereo not drawn),n,n,n,x,n,n
COCCN(C(=O)CSc1nncn1-c1ccccc1)c1c(N)n(Cc2ccccc2)c(=O)[nH]c1=O,n,n,n,n,54,n
COCCn1c(=NC(=O)c2nc3ccccc3s2)sc2cc(S(C)(=O)=O)ccc21,n,n,x,x,n,n
CCCCCCCSc1nnc(-c2ccccc2N)c(=O)[nH]1,79,n,n,n,n,n
O=C(NNc1ccccc1[N+](=O)[O-])Nc1ccc(Cl)c(Cl)c1,n,n,n,n,78,n
CC(C)(C)C1CCc2onc(C(=O)Nc3cnn(Cc4ccc(F)cc4)c3)c2C1 (stereo not drawn),n,n,n,n,n,n
Cc1nc(N)sc1N=Nc1ccc(Br)cc1,66,n,x,n,n,x
NC(=O)C1(N2CCCCC2)CCN(c2nc(-c3ccc(Br)cc3)cs2)CC1,65,x,x,n,n,n
Fc1ccc(N2CCN(C3=Nc4cccc5cccc3c45)CC2)cc1,59,n,n,n,98,n
CC(CNc1ccccc1O)C(=O)O (stereo not drawn),n,n,x,n,n,n
CCCCN(Cc1ccccc1)S(=O)(=O)c1cc(Br)cc2c1N(C(C)=O)C(C)C2 (stereo not drawn),n,x,n,n,98,n
O=[N+]([O-])c1cc(S(=O)(=O)NCCN2CCOCC2)ccc1Sc1nnnn1-c1ccccc1,n,n,n,n,86,n
CCN(CC)S(=O)(=O)c1cccc(C(=O)Nc2cccc(C)c2)c1,n,n,n,n,62.0,n
O=C(N/N=C/c1ccc2c(c1)OCO2)c1cc(-c2ccccc2)nc2ccccc12,n,n,n,n,n,x

# High-throughput results deposited in PubChem by several laboratories.
